Several values for one entry are separate records, joined by “and”; a condition that tells them apart may be missing. Equal values may be shown once. Inconclusive results are not listed. Activity calls are given as the source filed them. Rule for the calls: active = hit-call score of the fitted dose curve at least 0.9, where 1 is the maximum; inconclusive = response in the unintended direction; inactive = score below 0.9.
molecular target: rat CYP2D2, Cyp2d26 (gene 25053) (UniProt P10634); assay: NVS_ADME_rCYP2D2: NovaScreen (NVS) CYP450-related Enzyme Activity (ADME) Assay for rat CYP2D2 (AID 2283124)
Method: NVS_ADME_rCYP2D2 is a biochemical, single-readout assay that uses extracted gene-proteins in a cell-free assay. Measurements were taken 0.75 hour after chemical dosing in a 96-well plate.NVS_ADME_rCYP2D2 is one of one assay component(s) measured or calculated from the NVS_ADME_rCYP2D2 assay. It is designed to make measurements of enzyme activity, a form of enzyme reporter, as detected with fluorescence intensity signals by Fluorescence technology.Data from the assay component NVS_ADME_rCYP2D2 was analyzed into 1 assay endpoint. This assay endpoint, NVS_ADME_rCYP2D2, was analyzed in the positive analysis fitting direction relative to Acetonitrile as the negative control and baseline of activity. Using a type of enzyme reporter, loss-of-signal activity can be used to understand changes in the enzymatic activity as they relate to the gene Cyp2d2. Furthermore, this assay endpoint can be referred to as a primary readout, because this assay has produced multiple assay endpoints where this one serves a enzymatic activity function. To generalize the intended target to other relatable targets, this assay endpoint is annotated to the cyp intended target family, where the subfamily is xenobiotic metabolism.
Binding assays used specific radioligands (tritiated, iodinated) with non-radioactive competitive displacement ligands in agonist or antagonist protocols (as indicated) and various reference compounds and inhibitors to titrate specific binding to receptors and transporters. Most enzyme assays (CYPs, kinases, phosphatases, proteases, HDACs) used recombinant protein and specific substrates (fluorescence mostly, some colorimetric and radioactive) and inhibitors, followed by a biochemical separation of substrate and product. All assays for the biochemical HTS were initially run in duplicate at a single concentration (10 uM for CYP450 assays and 25 uM for all others). Assay-chemical combinations meeting a pre-defined threshold (e.g., 30% inhibition and other criteria defined below) were then run in singleton concentration-response format with maximum concentration of 20 uM for CYPs and 50 uM for all others. Each assay was run with positive and negative controls, and concurrent controls on every plate. The follow-up (secondary) screen tested active chemical-pairs in concentration series, as well as a few additional assays not tested in the primary screen, some selected negative inactives, and several cases re-run in the concentration series for confirmatory purposes.

rat CYP2D2, Cyp2d26 (gene 25053), sequence (P10634 whole entry, looked up): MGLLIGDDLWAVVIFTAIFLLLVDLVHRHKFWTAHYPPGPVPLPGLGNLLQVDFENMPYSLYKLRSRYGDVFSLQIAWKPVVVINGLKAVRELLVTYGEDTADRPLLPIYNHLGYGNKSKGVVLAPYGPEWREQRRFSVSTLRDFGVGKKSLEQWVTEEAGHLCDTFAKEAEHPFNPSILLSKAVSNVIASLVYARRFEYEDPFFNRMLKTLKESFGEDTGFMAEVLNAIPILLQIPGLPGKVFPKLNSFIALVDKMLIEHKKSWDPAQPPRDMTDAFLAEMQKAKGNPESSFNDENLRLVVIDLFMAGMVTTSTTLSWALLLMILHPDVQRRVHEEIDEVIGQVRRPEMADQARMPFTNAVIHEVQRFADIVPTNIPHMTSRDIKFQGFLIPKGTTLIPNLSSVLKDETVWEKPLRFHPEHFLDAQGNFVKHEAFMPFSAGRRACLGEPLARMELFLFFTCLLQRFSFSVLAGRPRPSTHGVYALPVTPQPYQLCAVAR

Row | SMILES | AC50 | outcome
1 | CC(C)(C)C(=O)C(Oc1ccc(Cl)cc1)n1cncn1 (centres undefined) | 5.33 µM (active) and 5.52 µM (active) | 
2 | CCCCC(C#N)(Cn1cncn1)c1ccc(Cl)cc1 (centres undefined) | 6.44 µM (active) | 
3 | CCNC(=O)NC(=O)C(C#N)=NOC |  | inactive
4 | CCN(CC)C(=O)C(C)Oc1cccc2ccccc12 (centres undefined) | 6.02 µM (active) | 
5 | CC1(C)CCC(=Cc2ccc(Cl)cc2)C1(O)Cn1cncn1 (centres undefined) |  | inactive
6 | CCOc1cc(C(C)(C)C)ccc1C1COC(c2c(F)cccc2F)=N1 (centres undefined) | 0.55 µM (active) | 
7 | Cn1c(-c2ccccc2)cc(-c2ccccc2)[n+]1C | 5.35 µM (active) | 
8 | CCCN(CC)CC1COC2(CCC(C(C)(C)C)CC2)O1 (centres undefined) | 6.05 µM (active) and 2.09 µM (active) | 
9 | COP(=S)(OC)Oc1ccc([N+](=O)[O-])c(C)c1 | 5.28 µM (active) | 
10 | CCOP(=S)(OCC)Oc1nc(Cl)n(C(C)C)n1 | 5.76 µM (active) | 
11 | COP(=S)(OC)SCn1nnc2ccccc2c1=O | 7.04 µM (active) | 
12 | CCNP(=S)(OC)O/C(C)=C/C(=O)OC(C)C (centres undefined) | 5.41 µM (active) | 
13 | CCCCOCN(C(=O)CCl)c1c(CC)cccc1CC | 3.35 µM (active) | 
14 | CCCCC(O)(Cn1cncn1)c1ccc(Cl)cc1Cl (centres undefined) | 4.09 µM (active) | 

Source: PubChem BioAssay (EPA / NIEHS)
